High-throughput results deposited in PubChem by National Center for Advancing Translational Sciences (NCATS).
AMA1-RON2 inh – AMA1-RON2 (P. falciparum) interaction inhibition; AlphaScreen AMA1-biotinylated RON2 peptide binding; Potency, µM (highest dose often 58.2 µM), inactives show at the highest dose activity change, negative = inhibition, most hits filed as inhibitors; 360,000 tested, 0.2% active;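 note: potency is the fitted concentration of half-maximal effect; 0% = vehicle wells and -100% = peptide control; nearly all actives have a fitted effect of over 45% in size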
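AMA1 (3D7) with his tag at 25 nM final met compounds first, then biotinylated RON2 peptide at 25 nM; detection used donor plus acceptor beads, 10 µg/mL apiece, read by AlphaScreen after 30 min at room temperature.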
Shiga toxin inh – inhibitors of Shiga toxin in Vero cells; inhibition, % at 38.7 µM; Vero cells, Shiga toxin protein synthesis inhibition reporter; AID 2315; 290,000 tested, 9.2% active; in the data active = inhibition mostly above about 28%, no sharp cut-off; inactive = mostly below about 43%; note: 0% is about no effect
Pf growth 96h – P. falciparum growth inhibition at 96 hours; AID 504834; 320,000 tested, 6.9% active; Potency, µM (titrated, usually from 28.7 µM), for the others: top-dose activity change, negative = inhibition, usual class: inhibitors; P. falciparum luciferase reporter growth, 96 h; note: potency is the fitted concentration of half-maximal effect; % is set by controls: 0 for no effect and ±100 for the full control effect
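P. falciparum expressing integrated firefly luciferase grown in erythrocytes (2% hematocrit, 0.05% parasitemia final) with compounds for 96 hours at 37 C, 5% CO2. Growth inhibition read as loss of luminescence after adding luciferase detection reagent.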
HCV inh – HCV inhibition. 340,000 tested, 3.4% active. Potency, µM (series often up to 41.8 µM), inactives show at the top dose activity change, negative = inhibition, actives largely listed as inhibitors. AID 651820. Huh7.5.1 HCVcc-Cre infection, luciferase reporter, 44 h; note: potency is the fitted concentration of half-maximal effect; % is set by controls: 0 for no effect and ±100 for the full control effect
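Cells seeded at 1,000/well and cultured 4 h, then compounds added followed by HCVcc-Cre virus (~0.5 moi). After 44 h further culture, luciferase substrate was added, plates held 15 min at room temperature, and luminescence read for 15 sec.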
CHX counter – counter-screen for Shiga toxin inhibitors: cycloheximide protein synthesis inhibition | AID 2314 | max response, % | cell reporter, cycloheximide protein synthesis inhibition counterscreen | 300,000 tested, 12% active; in the data active = max response mostly above about 13%, no sharp cut-off; inactive = mostly below about 14%; note: read at 38.3 µM for the half of the compounds with a filed dose; 0% is about no effect
Pf growth 48h – P. falciparum growth inhibition at 48 hours (one generation); P. falciparum luciferase growth in erythrocytes, 48 h; Potency, µM (series often up to 28.7 µM), for inactives: at the top dose activity change, negative = inhibition, usual class: inhibitors; 310,000 tested, 5.9% active; note: potency is the fitted concentration of half-maximal effect; % is set by controls: 0 for no effect and ±100 for the full control effect
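Read-out is firefly luciferase luminescence from an integrated reporter in P. falciparum, so falling signal marks reduced parasite growth. Infected erythrocytes were at 2% hematocrit and 0.1% parasitemia (final) in Albumax-supplemented RPMI 1640.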
Starred values were filed as active, the others as inactive; ? = inconclusive; . = no result given; [ ] = dose if it differs, or a comment. Compounds with a hit are over-represented: about 21% of the library has one in this group of screens. Unless noted, calls come from the whole dose curve; as a rule, active = well fitted curve in the direction sought with a large enough effect; inconclusive = small, poorly fitted or top-dose-only effect, or another doubt; inactive = no such curve, though single readings can be large; an effect the other way counts as inactive or inconclusive.

SMILES	AMA1-RON2 inh	Shiga toxin inh	Pf growth 96h	HCV inh	CHX counter	Pf growth 48h
COC(=O)C1=C(C)NC(=S)NC1c1ccc(N(CCCl)CCCl)cc1Cl (stereo not drawn)	48%	.	.	?	.	.
NS(=O)(=O)c1ccc(N/C=C\C(=O)c2cccc3ccccc23)cc1	-11%	10	?	-29%	21*	3%
CCc1nc(OCCN(C)C)c2oc3ccccc3c2n1	-3%	29	8%	-9%	26*	-31%
Cc1cc(N2CCOCC2)nc(-c2ccccc2O)n1	7%	-6	2.3µM*	?	9	14%
CCN1/C(=C/C=C/c2oc3ccc(-c4ccccc4)cc3[n+]2CC)Oc2ccc(-c3ccccc3)cc21	?	-35	-22%	0.89µM*	-7	0.93µM*
COc1ccc(OC)c(NC(=O)CSc2nnc(Cc3cccn3C)n2CCc2ccccc2)c1	-29%	-27	12µM*	.	0	5.2µM*
CCn1c(COc2ccccc2OC)nc2ccccc21	0%	12	84%	8%	13*	12%
COc1ccc(C(CC(=O)N2CCCC2)c2c(O)cc(OC)cc2OC)cc1 (stereo not drawn)	12%	-6	-3%	8%	2	1%
CCCCN(CCCNC(=O)C1CCN(C(=O)c2cc3sccc3n2C)CC1)Cc1ccccc1	0%	-11	42%	?	-5	5.2µM*
O=S1(=O)N[C@@H](Cc2ccccc2)COc2cc(N3CCC[C@@H]3CO)ccc21	-7%	.	.	.	.	.
COc1ccc(-n2c(SCC(=O)N(C)c3ccccc3)nc3c([nH]c4ccccc43)c2=O)cc1OC	-18%	6	4.7µM*	-3%	-2	8.3µM*
COc1nc(Nc2ccccc2F)nc(OC)n1	11%	21	11%	15%	12*	19%
CCN/N=C(\Cc1nc2ccccc2[nH]1)c1ccccc1	51%	58	?	4%	20*	10µM*
CCOC(=O)C1=CCN(S(=O)(=O)c2ccc(C)cc2)C1c1cccc(F)c1 (stereo not drawn)	25%	.	.	.	.	.
CCN(CC)c1ccc(/C=C/c2nc3ccccc3s2)cc1	.	127*	78%	.	40*	209%
CC(C)(C)[C@H]1COC(=O)[C@@H](Cc2ccc(F)cc2)CC/C=C/C[C@@H](CC(=O)N[C@H](CO)Cc2ccccc2)C(=O)N1	4%	.	.	-17%	.	.
O=C(CCl)N(c1ccc(Cl)cc1)c1c[nH]c2ccccc12	7%	-14	.	2.5µM*	12	2.3µM*
Cc1ccc(NC(=S)N/N=C/c2c(Cl)cccc2Cl)c(C)c1	4%[2.32 µM]	29	?	?	16	14%
C/C(=N\NC(=O)C1CC1)c1ccccc1O	63%	19	?	27%	15	12%
CCN1C(=O)[C@@H]2[C@@H](c3ccc(-c4ccc(C(C)=O)cc4)c(OC)c3)N3CCCC[C@@]3(C(=O)OC)[C@@H]2C1=O	-3%	.	9.3µM*	-2%	.	2.9µM*
COC(=O)C1=C(C)N(Cc2ccccc2)C(=NCC(C)C)N[C@H]1c1ccccc1	-4%	-4	8.3µM*	-12%	-3	?
COC(=O)c1[nH]c2cc(OC)ccc2c1NC(=O)CN1CCN(c2cccc(C)c2)C(C)C1 (stereo not drawn)	-26%	6	10µM*	10µM*	14	12µM*
Cc1cc2cc(CN(Cc3nnnn3C3CCCCC3)CC3CCCO3)c(=O)[nH]c2cc1C (stereo not drawn)	-7%	-10	-11%	-2%	-3	8.3µM*
O=C(c1cccc(C(F)(F)F)c1)C1CCCN(C(=O)C2CCOCC2)C1 (stereo not drawn)	-8%	4	5%	-24%	14*	-11%
CCCN1C(=O)CC(c2ccc(OC)c(OC)c2)C1=O (stereo not drawn)	0%	.	.	.	.	.
SMILES	AMA1-RON2 inh	Shiga toxin inh	Pf growth 96h	HCV inh	CHX counter	Pf growth 48h
Cc1cc(=O)[nH]c2c(C)cc(S(=O)(=O)N3CCOCC3)cc12	8%	.	.	0%	.	.
Cc1nc(N2CCN(c3ccccn3)CC2)c2c(C)c(C(=O)N3CCN(c4cccc(Cl)c4)CC3)sc2n1	0%	-11	1%	-1%	8	?
CCC(=O)n1nc(-c2cccnc2)nc1NCc1ccc(OC)cc1	0%	2	-28%	1%	-3	15%
O=C(/C=C/c1ccccc1)N(c1ccccn1)C1CCCCC1	-3%	1	-20%	1%	9	-14%
O=C1C=C(Nc2cccc(O)c2)CC(c2ccco2)C1 (stereo not drawn)	-21%	15	1%	0%	1	25%
COc1ccc(C(CNC(=O)CCNS(=O)(=O)c2ccc(Br)cc2)N2CCOCC2)cc1 (stereo not drawn)	-7%	.	.	-3%	.	.
O=C(Nc1sc2c(c1C(=O)c1ccc(Cl)cc1)CCCC2)c1cccnc1	?	16	?	?	10	?
CCNC(=O)C1CCCN(C(=O)c2ccc(F)c(Cl)c2)CC1 (stereo not drawn)	-6%	.	.	.	.	.
Cc1ccc2oc(-c3cc(NC(=O)c4ncn[nH]4)ccc3O)nc2c1	54%	79	?	-19%	9	23%
Cc1ccc(/C=N/NC(=O)c2c[nH]c3ccccc23)o1	26%	72*	?	-19%	20*	.
Clc1cc(Br)ccc1OCCN1CCOCC1	-3%	48	3%	-11%	31*	7%
Cc1cc(C)c(C#N)c(N2CCOCC2)n1	1%	7	?	8%	3	15%
O=[N+]([O-])c1ccccc1CN1CC=C(c2ccc(F)cc2)CC1	-1%	23*	-26%	2%	17*	9%
CC(C)C[C@H]1CN(CCCC[C@@H]2CNC(=O)C(=O)N2Cc2ccccc2)C(=O)C(=O)N1CCc1ccc(O)cc1	5%	.	.	.	.	.
CCCCNC(=O)NC12CC3CC(CC(C3)C1)C2	-12%	12	?	14%	-1	-13%
O=C1OC(c2ccc(Cl)cc2)=C/C1=C/c1cccnc1	-7%	2	?	33%	-4	24%
CCN(CC)S(=O)(=O)c1ccc(N2CCOCC2)c(NC(=O)c2ccc(N3CCCC3=O)cc2)c1	4%	.	15µM*	?	.	7.4µM*
Fc1ccccc1OCCSc1nnnn1-c1ccccc1	39%	84*	39%	-2%	47*	350%
CCN1C(=O)[C@H]2[C@@H](c3ccc(-c4cccc(Cl)c4)cc3)N[C@@](CC(C)C)(C(=O)OC)[C@H]2C1=O	-1%	.	.	8%	.	.
COC(=O)c1ccc(NC(=O)c2c(C(=O)Nc3ccccc3)sc3nc(C)cc(=O)n23)cc1	-2%	-4	12µM*	-1%	-3	7%
COc1cccc(S(=O)(=O)N(C)C[C@@H]2OCc3cn(nn3)CCCC(=O)N([C@@H](C)CO)C[C@H]2C)c1	8%	.	.	.	.	.
CC[C@@]1(c2ccccc2)NC(=O)NC1=O	.	11	.	.	6	.
